Reference: the OligoGym collection

biological target: EFCAB6; test: pooled miR-30 sensor sort-seq; sequence = guide strand; conditions: shRNA

Sequence	sensor-assay potency score (higher = more potent)
TTGAATATACTCTACACGGTGA	0.203
TTCTTAGACAAGTCTGACCATC	-0.457
TTTCATAACAGTCTTAATGTTT	-0.893
TTGACTGGCATCTCGTTCCAGA	-0.455
TTAGACAAGTCTGACCATCTGT	0.537
TATATCGAAATTCTTCTCTTGT	0.825
TAGTTCTGAATCCGCAACCTTC	-0.922

biological target: EFCAB7; test: as above; conditions: shRNA

Sequence	sensor-assay potency score (higher = more potent)
TTGTTTTCAATAACTGACGTTA	-0.29
TTGATCTTTAGAAATAATGTTT	-0.858
TTTGTATCAAAATTCTCTCTGC	0.129
TTCTCGATCATTAGCTTCCATT	-1.27
TTCATCTCTATATACAAGTTGG	-0.725
TTCTCTATTTCGTAGTTCGGTA	-1.01
TAATTTACAAAACTTGATGTAG	-0.142
TTCGGTAAAACACACAAGCTGT	-0.242
TACAATAATATATCCATTCTTG	-0.277
TTTACTGTCAACCTCTAGTTTT	-1.12
TAGTCTTGAGACATTGCTCGTT	0.405
TATATTTTCATAGCCATCCATT	-0.796

biological target: EFNB2; test: as above; conditions: shRNA

Sequence	sensor-assay potency score (higher = more potent)
TAGAGGATCATAATTTCTGTGA	-0.365
TAATAGTGCATCTGTCTGCTTG	0.293
TAGTGCATCTGTCTGCTTGGTC	0.00867
TATAATGTAATAATCTTTGTTC	0.426
AATTCTTGAAACTTGATGGTGA	0.644
TTAGACTTTATAAAAAACCAAC	-1.36
TTTATACAAAACATCTTGCTTA	0.624
TATAGTACCAGTCCTTGTCCAG	-0.415
TATAATATTCATACTGGCCAAC	-1.28
TTGTTGTCGAACTTCTTCCATT	-1.15
TTTTCCTTCTTAATAGTGCATC	-0.818
TTGGAAATCGCAGTTCTGCATA	-1.17
TTTATCAACCATATAAACTTTA	-0.264
ATAGGCTCTAAAACTATCGATT	-0.56
TTCTGCACAGTCTTCCAGCTTC	-0.41
TTGATCCAGCAGAACTTGCATC	-0.768
TTGTCGAACTTCTTCCATTTGT	-0.423
TTGCTCTATGTACACAATCTGG	-1.18
TATCTGTGGGTATAGTACCAGT	-1.11
TTAATAGTGCATCTGTCTGCTT	-0.0531
TTTTCTTCCTGCACATCGCTAT	0.000564
